In PubChem BioAssay (EPA / NIEHS):
The source holds several records for some structures; these can differ, active in one and inactive in another. The source made the active and inactive calls. How the source made its calls: active means hit-call score of the fitted dose curve at least 0.9, where 1 is the maximum; inactive means score below 0.9.

assay: CCTE_Shafer_MEA_dev_per_burst_spike_percent: CCTE's Neural Network Formation Assay for Percent of Spikes in a Burst, Shafer Lab (AID 2284032);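 on AC50: fitted as a decrease in burst spike percentage below DMSO baseline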
Outline: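 Value is trapezoidal AUC over recordings on days 5, 7, 9 and 12 of the well-mean fraction of spikes falling in single-electrode bursts; rat cortical cultures exposed continuously from plating, treatment renewed DIV 5 and 9, fitted downward against DMSO.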

Compound | outcome | AC50
OCC(F)(F)OC(F)(F)C(F)(F)OC(F)(F)C(F)(F)OC(F)(F)F | inactive | 
O=P1(N(CCCl)CCCl)NCCCO1 (stereo unspecified) | inactive | 
OCC(F)(F)OC(F)(F)C(F)(F)OC(F)(F)CO | inactive | 
O=C(O)C(F)(F)OC(F)(F)C(F)(F)OC(F)(F)F | inactive | 
CCOP(=S)(OCC)SCSCC | inactive | 74.7 µM (active)
O=S(=O)(c1ccc(O)cc1)c1ccc(O)cc1 | inactive | 
O=C(O)C(F)(F)C(F)(F)C(=O)O | inactive | 
O=C(O)C(F)(OC(F)(F)C(F)(F)C(F)(F)F)C(F)(F)F (stereo unspecified) | inactive | 
CCCCC(CC)COC(=O)c1c(Br)c(Br)c(Br)c(Br)c1C(=O)OCC(CC)CCCC (stereo unspecified) | inactive | 
c1ccc(OP(Oc2ccccc2)Oc2ccccc2)cc1 | inactive | 
c1cc2c3c(cccc3c1)CC2 | inactive | 
OCC(F)(F)OC(F)(F)C(F)(F)OC(F)(F)C(F)(F)OC(F)(F)CO | inactive | 
CO/N=C(/C(=O)OC)c1ccccc1COc1ccccc1C |  | 0.639 µM (active)
O=C(O)C=CC(F)(C(F)(F)F)C(F)(F)F | inactive | 
CC(C)(C)c1ccccc1OP(=O)(Oc1ccccc1)Oc1ccccc1 | inactive | 26.2 µM (active)
C=CC(=O)OCC(F)(F)C(F)F |  | 5.66 µM (active)
O=C(O)C(F)(F)OC(F)(F)C(F)(F)OC(F)(F)C(=O)O | inactive | 
O=P(Oc1ccccc1)(Oc1ccccc1)Oc1ccccc1 | inactive | 
CC(O)C(F)(F)C(F)(F)F (stereo unspecified) | inactive | 
